Data reported in PubChem BioAssay (NCATS).
“And” between values parts separate entries of the source, which are not always exact repeats. Equal values may be shown once. Results filed as inconclusive are left out. Some compounds were tested as several samples or in several runs, with calls that do not always agree. The source made the active and inactive calls. Unless noted, calls come from the whole dose curve.

Key:
[1] = qHTS for Inhibitors of the Functional Ribonucleoprotein Complex (vRNP) of Lassa (LASV) Arenavirus: LASV Primary Screen - GLuc reporter signal (AID 1347082; calls by dose curve; tested in HEK293 reporter line; note: % is set by controls: 0 for no effect and ±100 for the full control effect; nearly all actives have a fitted effect of over 60% in size)
[2] = qHTS for Inhibitors of the Functional Ribonucleoprotein Complex (vRNP) of Lassa (LASV) Arenavirus: Viability assay - alamar blue signal for LASV Primary Screen (AID 1347083; calls by dose curve; tested in HEK293 reporter line; note: % is set by controls: 0 for no effect and ±100 for the full control effect; nearly all actives have a fitted effect of over 80% in size)
[3] = qHTS for Inhibitors of the Functional Ribonucleoprotein Complex (vRNP) of Lymphocytic Choriomeningitis Arenaviruses (LCMV): Viability assay - alamar blue signal for LCMV Primary Screen (AID 1347085; calls by dose curve; tested in HEK293 reporter line; note: % is set by controls: 0 for no effect and ±100 for the full control effect; nearly all actives have a fitted effect of over 80% in size)
[4] = target: Nucleoprotein (Lymphocytic choriomeningitis virus (strain Armstrong)) (UniProt P09992); assay: qHTS for Inhibitors of the Functional Ribonucleoprotein Complex (vRNP) of Lymphocytic Choriomeningitis Arenaviruses (LCMV): LCMV Primary Screen - GLuc reporter signal (AID 1347086); note: % is set by controls: 0 for no effect and ±100 for the full control effect; nearly all actives have a fitted effect of over 70% in size
[5] = tested on: Zika virus NS2B-NS3 protease; assay: Primary screen GU AMC qHTS for Zika virus inhibitors (AID 1347154; active = well fitted curve in the direction sought with a large enough effect; an effect the other way counts as inactive or inconclusive;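 note: 0% = no-inhibitor control and -100% = no-enzyme control; nearly all actives have a fitted effect of over 70% in size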)
Summary of the method: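 Unlinked Zika NS2B hydrophilic domain–NS3 protease complex at 25 nM in 10 mM Tris-HCl pH 8.0, 0.01% Tween 20, with an AMC peptide substrate. Fluorescence change (340/450 nm) over 15 min at room temperature, normalized to controls, fitted to 4-parameter Hill.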

[6] = Primary qHTS for small molecule stabilizers of the endoplasmic reticulum resident proteome: Secreted ER Calcium Modulated Protein (SERCaMP) assay (AID 1508630; active = well fitted curve in the direction sought with a large enough effect; an effect the other way counts as inactive or inconclusive; note: % is set by controls: 0 for no effect and ±100 for the full control effect)
Summary of the method: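 GLuc-SERCaMP-expressing SH-SY5Y cells, pretreated 16 h with compound, are challenged with thapsigargin to empty ER calcium stores; after 4 h, coelenterazine is added directly to the medium and luminescence is imaged.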

[7] = AP1 Signaling Pathway (AID 357; active = well fitted curve in either direction with a large enough effect, not every such curve was filed as active; note: % is set by controls: 0 for no effect and ±100 for the full control effect)
Summary of the method: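 ME-180 cells with beta-lactamase reporter under AP-1 response element, stimulated with EC50 EGF; compounds tested in titration series, 5 h at 37 °C. CCF4 substrate added 2.5 h at room temperature; 460/530 nm emission ratio gave %activity and AC50.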

[8] = target: Cytochrome P450 1A2 (Homo sapiens) (UniProt P05177); assay: p450-cyp1a2 (AID 410); note: potency is the fitted concentration of half-maximal effect;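 for activity change, negative = inhibition: -100% = full effect of reference inhibitor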
Summary of the method: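 Human CYP1A2 (20nM) demethylated Luciferin-ME at its Km (100uM) in 100mM KPO4. After 10 min compound preincubation, NADPH regeneration ran the reaction 60 min at room temperature. Luciferin was read by luminescence, normalized to 57 uM furafylline.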

[9] = NFAT Signaling Pathway (AID 444; active = well fitted curve in either direction with a large enough effect, not every such curve was filed as active;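 note: carbachol stimulus at about its EC50 of 1 µM final; % is set by controls: 0 for no effect and ±100 for the full control effect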); conditions: Jurkat NFAT-bla M1, carbachol, beta-lactamase ratio, 5 h; at 17.2 µM (top of the series)
Summary of the method: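 Jurkat cells with NFAT-driven β-lactamase reporter and co-expressed M1 receptor, stimulated with carbachol (final 1 uM, ~EC50), compound titration, 5 h at 37 °C. CCF4 loaded 1 h at RT; 460/530 nm ratio gave %activity and AC50.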

[10] = Stat Signaling Pathway (AID 446; active = well fitted curve in either direction with a large enough effect, not every such curve was filed as active;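 note: ME-180 cervical cancer cells given 40 pM IL-6 alongside compound; SIE-controlled beta-lactamase reporter measured as 460/530 nm FRET emission ratio; % is set by controls: 0 for no effect and ±100 for the full control effect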)
Summary of the method: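 IL-6/STAT signaling read in ME-180 cells via an SIE beta-lactamase reporter. Stimulus was 40 pM IL-6 (its AC50) for 5 hrs, so both activation and inhibition register.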

[11] = target: Glucocorticoid receptor (Homo sapiens) (UniProt P04150); assay: GR-GFP Redistribution (AID 450;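 active = compounds whose dose series gives a full or clear partial fitted curve of increased nuclear translocation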; note: potency is the fitted concentration of half-maximal effect); conditions: U2OS GR-GFP nuclear translocation, laser cytometry, 2 h
[12] = target: Mitogen-activated protein kinase 10 (Mus musculus) (UniProt Q61831); assay: JNK3 AlphaScreen Assay (AID 530; active = well fitted curve in either direction with a large enough effect, not every such curve was filed as active)
Summary of the method: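 qHTS format: compounds tested as titrations against IL-1beta/TNF-alpha-activated HepG2 lysate JNK3 with biotin-GST-cJun substrate and 10 uM ATP at room temperature. Loss of anti-phospho-cJun AlphaScreen signal indicates inhibition.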

[13] = target: 3',5'-cyclic-AMP phosphodiesterase 4B (Homo sapiens) (UniProt Q07343); assay: qHTS Assay for Inhibitors of PDE-IV (AID 607; active = well fitted activation curve with a large enough effect in the main read-out, with a control signal flat, not every such curve was filed as active; note: % of control where 0% means no effect)
Summary of the method: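 Live HEK293 cells with a modified cyclic nucleotide-gated (CNG) channel report intracellular cAMP via membrane-potential dye fluorescence (ex 535/em 590 nm). Endogenous PDE-IV was targeted. Compounds were tested at up to 22.9 uM final; RO 20-1724 100 uM served as control.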

[14] = target: Cytochrome P450 2C19 (Homo sapiens) (UniProt P33261); assay: qHTS Assay for Inhibitors and Substrates of Cytochrome P450 2C19 (AID 899; active = well fitted curve in the direction sought with a large enough effect; an effect the other way counts as inactive or inconclusive; note: potency is the fitted concentration of half-maximal effect; nearly all actives have a fitted effect of over 60% in size)
Summary of the method: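 5 nM human CYP2C19 with 10uM Luciferin-H EGE (at KM) in 50mM KPO4, compound preincubated 10 min at 37C, then NADPH regeneration for 60 min at 37C. Luciferin read by luminescence after detection reagent; normalized to 57uM ketoconazole as full inhibition.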

[15] = qHTS Assay for Lipid Storage Modulators (AID 1519); conditions: Drosophila S3 cells, BODIPY lipid droplet/cell ratio, laser cytometry, cells loaded with oleic acid
Summary of the method: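 Cells seeded at 5,000 per well were treated with compounds over a concentration series and loaded with oleic acid (400 uM, as added). Lipid droplet fluorescence (488 nm excitation, 500-530 nm channel) was read by laser-scanning cytometry and normalized to 20 uM Triacsin C.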

[16] = target: Ubiquitin carboxyl-terminal hydrolase 1 (Homo sapiens) (UniProt O94782); assay: Inhibitors of USP1/UAF1: Pilot qHTS (AID 504865; active = well fitted curve in the direction sought with a large enough effect; an effect the other way counts as inactive or inconclusive;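 note: rhodamine fluorescence freed from ubiquitin-rhodamine substrate followed over time; top concentration of the series differs between compounds; % is set by controls: 0 for no effect and ±100 for the full control effect; nearly all actives have a fitted effect of over 35% in size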)
Summary of the method: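 Deubiquitinase activity followed as kinetic rhodamine fluorescence release from 150 nM Ub-Rho. 1 nM USP1/UAF1 with compound, after 15 min room-temperature preincubation, in HEPES pH 7.8 buffer containing TCEP, EDTA, BSA and Tween-20.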

[17] = target: DNA dC->dU-editing enzyme APOBEC-3G (Homo sapiens) (UniProt Q9HC16); assay: qHTS for inhibitors of Vif-A3G interactions: Validation (AID 588379; active = well fitted curve in the direction sought with a large enough effect; an effect the other way counts as inactive or inconclusive; note: 0% is about no effect)
Summary of the method: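 HeLa cells stably expressing Vif and A3G-eYFP, 700 cells/well, incubated overnight at 37 deg C, then exposed to compound overnight at 37 deg C. Inhibition of Vif-mediated degradation read as increased yellow fluorescence (Ex 488/Em 500-530) by laser-scanning cytometry.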

[18] = Primary qHTS for inhibitors of SARS-S pseudo-typed particle cell entry (AID 1479145); note: % is set by controls: 0 for no effect and ±100 for the full control effect; nearly all actives have a fitted effect of over 45% in size
[19] = Primary qHTS for Huh7 cytotoxicity: counterscreen for inhibitors of MERS-S pseudotyped particle cell entry (AID 1479147); conditions: outcome: dose series up to 57.1 µM unless noted
[20] = Primary qHTS for inhibitors of MERS-S pseudo-typed particle cell entry (AID 1479149); note: nearly all actives have a fitted effect of over 60% in size
[21] = Primary qHTS for Vero E6 cytotoxicity: counterscreen for inhibitors of SARS-S pseudo-typed particle cell entry (AID 1479150); conditions: outcome: dose series up to 57.1 µM unless noted
[22] = Cytotoxicity counterscreen for inhibitors of SARS-CoV-2 cell entry (AID 1645845); note: % is set by controls: 0 for no effect and ±100 for the full control effect; nearly all actives have a fitted effect of over 50% in size
Summary of the method: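 HEK293-ACE2 cells (Expi293F stably expressing human ACE2) seeded overnight, then compound for 1 h plus 48 h at 37C. Viability as ATP content by luminescence; normalized to wells with cells and media-only wells.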

Sequence of Nucleoprotein (Lymphocytic choriomeningitis virus (strain Armstrong)) (P09992 whole entry, looked up): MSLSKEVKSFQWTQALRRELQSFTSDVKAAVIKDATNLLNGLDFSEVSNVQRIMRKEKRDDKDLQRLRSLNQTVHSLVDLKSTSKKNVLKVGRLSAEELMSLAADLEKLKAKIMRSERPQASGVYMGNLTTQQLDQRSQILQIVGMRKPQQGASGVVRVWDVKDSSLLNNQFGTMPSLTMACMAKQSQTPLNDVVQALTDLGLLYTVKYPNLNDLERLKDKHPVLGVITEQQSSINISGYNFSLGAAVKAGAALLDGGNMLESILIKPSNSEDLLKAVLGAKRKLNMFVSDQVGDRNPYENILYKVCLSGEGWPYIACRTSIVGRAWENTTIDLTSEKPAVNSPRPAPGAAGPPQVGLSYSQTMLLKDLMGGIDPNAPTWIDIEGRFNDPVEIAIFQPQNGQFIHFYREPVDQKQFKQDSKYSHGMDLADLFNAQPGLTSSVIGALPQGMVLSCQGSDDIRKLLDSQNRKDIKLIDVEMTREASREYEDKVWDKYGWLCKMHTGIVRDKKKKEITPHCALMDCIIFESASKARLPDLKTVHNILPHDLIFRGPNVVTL
Sequence of Cytochrome P450 1A2 (Homo sapiens) (P05177 whole entry, looked up): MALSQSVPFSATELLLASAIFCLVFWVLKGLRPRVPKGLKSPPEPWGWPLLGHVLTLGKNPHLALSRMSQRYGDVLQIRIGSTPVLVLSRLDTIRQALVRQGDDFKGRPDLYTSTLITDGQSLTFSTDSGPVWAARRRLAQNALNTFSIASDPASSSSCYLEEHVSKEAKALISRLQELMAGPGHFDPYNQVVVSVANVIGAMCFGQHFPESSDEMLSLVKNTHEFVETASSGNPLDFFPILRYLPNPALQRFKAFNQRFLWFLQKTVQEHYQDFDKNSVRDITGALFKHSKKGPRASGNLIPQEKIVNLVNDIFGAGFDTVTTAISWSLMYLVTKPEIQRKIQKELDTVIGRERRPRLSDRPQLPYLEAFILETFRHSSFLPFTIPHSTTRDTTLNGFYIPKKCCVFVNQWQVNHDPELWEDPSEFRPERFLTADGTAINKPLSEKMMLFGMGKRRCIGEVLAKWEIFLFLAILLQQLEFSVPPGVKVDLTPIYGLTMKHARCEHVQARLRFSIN
Sequence of 3',5'-cyclic-AMP phosphodiesterase 4B (Homo sapiens) (Q07343 whole entry, looked up): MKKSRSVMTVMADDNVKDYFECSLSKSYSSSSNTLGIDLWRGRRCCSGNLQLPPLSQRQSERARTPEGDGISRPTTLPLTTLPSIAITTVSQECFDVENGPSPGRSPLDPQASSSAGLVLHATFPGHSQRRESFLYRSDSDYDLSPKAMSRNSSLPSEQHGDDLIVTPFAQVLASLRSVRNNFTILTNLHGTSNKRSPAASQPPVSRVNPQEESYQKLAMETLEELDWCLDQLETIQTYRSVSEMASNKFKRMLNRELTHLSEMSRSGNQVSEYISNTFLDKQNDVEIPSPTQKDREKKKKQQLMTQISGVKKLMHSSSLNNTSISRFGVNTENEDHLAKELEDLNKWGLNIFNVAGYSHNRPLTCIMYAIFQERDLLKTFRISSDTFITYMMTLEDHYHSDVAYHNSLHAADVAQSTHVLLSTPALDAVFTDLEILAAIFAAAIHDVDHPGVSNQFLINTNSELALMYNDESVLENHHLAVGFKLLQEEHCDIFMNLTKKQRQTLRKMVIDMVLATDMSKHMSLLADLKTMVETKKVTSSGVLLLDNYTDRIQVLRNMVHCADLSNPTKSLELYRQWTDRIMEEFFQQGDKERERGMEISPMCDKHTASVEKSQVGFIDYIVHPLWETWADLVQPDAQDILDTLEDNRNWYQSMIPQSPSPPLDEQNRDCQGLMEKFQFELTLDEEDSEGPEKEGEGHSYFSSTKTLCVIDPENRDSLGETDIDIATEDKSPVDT
Sequence of Ubiquitin carboxyl-terminal hydrolase 1 (Homo sapiens) (O94782 whole entry, looked up): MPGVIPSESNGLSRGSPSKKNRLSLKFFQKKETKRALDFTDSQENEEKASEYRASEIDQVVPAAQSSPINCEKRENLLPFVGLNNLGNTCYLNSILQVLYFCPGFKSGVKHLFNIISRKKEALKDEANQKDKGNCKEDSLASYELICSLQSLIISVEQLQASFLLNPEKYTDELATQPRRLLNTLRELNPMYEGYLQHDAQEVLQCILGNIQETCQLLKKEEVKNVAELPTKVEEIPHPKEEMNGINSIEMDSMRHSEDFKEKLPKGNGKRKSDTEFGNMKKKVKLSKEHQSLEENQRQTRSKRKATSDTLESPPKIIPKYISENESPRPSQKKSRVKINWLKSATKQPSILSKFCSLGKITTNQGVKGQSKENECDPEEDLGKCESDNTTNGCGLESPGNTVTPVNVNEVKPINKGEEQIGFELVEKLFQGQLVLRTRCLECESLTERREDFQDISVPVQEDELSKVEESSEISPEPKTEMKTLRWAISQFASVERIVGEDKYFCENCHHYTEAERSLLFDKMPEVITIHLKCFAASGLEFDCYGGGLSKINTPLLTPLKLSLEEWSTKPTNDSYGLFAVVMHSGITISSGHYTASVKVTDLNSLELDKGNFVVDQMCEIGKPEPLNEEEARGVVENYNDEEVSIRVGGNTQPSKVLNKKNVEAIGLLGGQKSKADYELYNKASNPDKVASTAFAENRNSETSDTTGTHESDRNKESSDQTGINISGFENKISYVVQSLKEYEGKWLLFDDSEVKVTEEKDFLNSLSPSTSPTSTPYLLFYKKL
Sequence of Glucocorticoid receptor (Homo sapiens) (P04150 whole entry, looked up): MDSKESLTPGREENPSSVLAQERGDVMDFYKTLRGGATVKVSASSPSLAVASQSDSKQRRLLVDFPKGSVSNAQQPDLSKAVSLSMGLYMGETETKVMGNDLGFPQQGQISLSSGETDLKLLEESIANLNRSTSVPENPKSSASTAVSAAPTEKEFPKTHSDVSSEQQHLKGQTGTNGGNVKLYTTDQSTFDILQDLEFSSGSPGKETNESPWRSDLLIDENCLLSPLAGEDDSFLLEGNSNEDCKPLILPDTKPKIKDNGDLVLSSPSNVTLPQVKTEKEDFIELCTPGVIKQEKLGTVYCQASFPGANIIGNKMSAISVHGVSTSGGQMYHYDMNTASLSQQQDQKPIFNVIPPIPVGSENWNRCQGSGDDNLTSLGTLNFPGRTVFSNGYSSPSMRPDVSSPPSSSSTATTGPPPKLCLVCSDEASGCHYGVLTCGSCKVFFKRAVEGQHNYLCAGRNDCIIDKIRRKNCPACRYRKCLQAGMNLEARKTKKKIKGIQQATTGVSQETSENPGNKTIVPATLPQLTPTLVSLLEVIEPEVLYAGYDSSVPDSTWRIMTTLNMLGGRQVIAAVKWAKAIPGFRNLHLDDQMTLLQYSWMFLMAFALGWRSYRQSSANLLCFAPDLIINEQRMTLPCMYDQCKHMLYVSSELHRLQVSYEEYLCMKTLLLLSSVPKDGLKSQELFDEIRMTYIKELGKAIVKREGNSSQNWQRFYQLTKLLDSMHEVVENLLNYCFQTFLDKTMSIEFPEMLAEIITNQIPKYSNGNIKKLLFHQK
Sequence of DNA dC->dU-editing enzyme APOBEC-3G (Homo sapiens) (Q9HC16 whole entry, looked up): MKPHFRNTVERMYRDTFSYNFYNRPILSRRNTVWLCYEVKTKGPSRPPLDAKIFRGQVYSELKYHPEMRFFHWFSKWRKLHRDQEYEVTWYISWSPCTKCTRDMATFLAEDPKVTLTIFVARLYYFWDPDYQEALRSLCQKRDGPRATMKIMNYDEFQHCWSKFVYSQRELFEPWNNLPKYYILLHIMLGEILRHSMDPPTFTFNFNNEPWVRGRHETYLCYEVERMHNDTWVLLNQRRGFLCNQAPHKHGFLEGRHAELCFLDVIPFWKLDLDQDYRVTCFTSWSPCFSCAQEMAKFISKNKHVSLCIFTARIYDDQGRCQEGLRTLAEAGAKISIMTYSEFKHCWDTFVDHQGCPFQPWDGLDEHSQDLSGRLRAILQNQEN
Sequence of Cytochrome P450 2C19 (Homo sapiens) (P33261 whole entry, looked up): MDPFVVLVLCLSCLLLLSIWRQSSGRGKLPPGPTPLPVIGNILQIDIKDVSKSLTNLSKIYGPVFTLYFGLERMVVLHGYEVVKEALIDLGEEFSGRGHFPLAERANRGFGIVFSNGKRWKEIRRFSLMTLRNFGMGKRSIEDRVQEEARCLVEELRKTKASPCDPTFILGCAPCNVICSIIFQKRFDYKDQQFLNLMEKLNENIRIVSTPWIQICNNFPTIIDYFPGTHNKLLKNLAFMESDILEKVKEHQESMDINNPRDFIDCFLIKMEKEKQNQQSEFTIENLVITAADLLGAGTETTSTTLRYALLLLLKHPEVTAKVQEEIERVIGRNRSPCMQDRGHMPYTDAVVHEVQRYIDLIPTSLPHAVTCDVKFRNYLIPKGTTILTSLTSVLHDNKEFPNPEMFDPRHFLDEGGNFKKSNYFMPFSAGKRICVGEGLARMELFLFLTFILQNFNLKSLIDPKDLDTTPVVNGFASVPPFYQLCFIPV

Cn1cccc1-c1cccnc1
inactive: Potency [1] | Potency [2] | Potency [3] | Potency [4] | Potency [5] | Potency [6]

c1cncc([C@@H]2CCCCN2)c1
inactive: outcome [7] | activity change, negative = inhibition [9] -6.22% | outcome [10] | Potency [11] > 20.6 µM and > 46 µM | outcome [12] | Potency [13] | activity change, negative = inhibition ([15]; at 25.7 µM (top of the series)) -0.77% | activity change, negative = inhibition ([15]; at 57.5 µM (top of the series)) -0.69% | Potency [16] | Potency [17] | Potency [1] | Potency [2] | Potency [3] | Potency [4] | Potency [5]
-8.06% and -15.1%: max response ([15]; measured here: cell count channel max response)
active: Potency [14] 2000 nM
5.01 µM (active) and inactive: Potency [8]
-8.76% and -13.6%: max response ([15]; measured here: lipid channel max response)

CC1=C(/C=C/C(C)=C/C=C/C(C)=C/C=C/C=C(C)/C=C/C=C(C)/C=C/C2=C(C)C[C@@H](O)CC2(C)C)C(C)(C)C[C@H](O)C1
inactive: Potency [1] | Potency [2] | Potency [3] | Potency [4] | Potency [18] | outcome [19] | Potency [20] | outcome [21] | Potency [22]

O=C1N[C@@H](Cc2c[nH]c3ccccc23)C(=O)N[C@H]1Cc1c[nH]c2ccccc12
inactive: Potency [1] | Potency [2] | Potency [3] | Potency [4]

COc1cc2c3c(c1OC)-c1cc(O)ccc1CC3NCC2 (configuration not stated)
inactive: Potency [1] | Potency [2] | Potency [3] | Potency [4]
